Source: PubChem BioAssay (National Center for Advancing Translational Sciences (NCATS))
Tau ThT inhib: inhibitors of human tau fibril formation, thioflavin T binding; P10636; recombinant tau K18 P301L, heparin-induced fibrillization, ThT fluorescence; Potency, µM (titrated, usually from 57.4 µM), actives largely listed as inhibitors; hit rate 2.1% among 270,000; further: nearly all actives have a fitted effect of over 55% in size
Target sequence (P10636 561-689 P618L limits assumed): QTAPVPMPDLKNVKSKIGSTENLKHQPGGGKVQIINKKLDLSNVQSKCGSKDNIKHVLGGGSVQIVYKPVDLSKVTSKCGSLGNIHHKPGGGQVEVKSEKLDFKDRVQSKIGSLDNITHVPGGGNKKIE
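Heparin-induced fibrillization of the P301L-mutant K18 repeat-domain fragment of human tau was followed by ThT binding in quantitative high-throughput format.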
Tau fluor counter: counter-screen for tau fibril formation inhibitors. Potency, µM (titrated, usually from 57.7 µM). hit rate 0.93% among 280,000. tau K18 P301L Alexa594 fluorescence, heparin fibrillization; further: nearly all actives have a fitted effect of over 55% in size
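Human tau K18 P301L (15 uM unlabeled, 0.24 uM Alexa 594-labeled) in 100 mM sodium acetate pH 7 with 20 uM heparin, 6 hr at 37 C. ThT 30 uM added, 1 hr ambient; Alexa 594 FP and total fluorescence read at 555/632 nm.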
KDM4E inh: blocks human JMJD2E demethylase activity; B2RXH2; JMJD2E catalytic domain, FDH-coupled NADH fluorescence (FDH is formaldehyde dehydrogenase); Potency, µM (series often up to 57.1 µM), usual class: inhibitors; hit rate 1.6% among 230,000; AID 2147; active means well fitted inhibition curve with a large enough effect, not every such curve was filed as active; inconclusive means small, poorly fitted or top-dose-only effect, or another doubt; inactive means no such curve, though single readings can be large or run the other way; further: nearly all actives have a fitted effect of over 50% in size
Target sequence (B2RXH2 1-337 limits assumed): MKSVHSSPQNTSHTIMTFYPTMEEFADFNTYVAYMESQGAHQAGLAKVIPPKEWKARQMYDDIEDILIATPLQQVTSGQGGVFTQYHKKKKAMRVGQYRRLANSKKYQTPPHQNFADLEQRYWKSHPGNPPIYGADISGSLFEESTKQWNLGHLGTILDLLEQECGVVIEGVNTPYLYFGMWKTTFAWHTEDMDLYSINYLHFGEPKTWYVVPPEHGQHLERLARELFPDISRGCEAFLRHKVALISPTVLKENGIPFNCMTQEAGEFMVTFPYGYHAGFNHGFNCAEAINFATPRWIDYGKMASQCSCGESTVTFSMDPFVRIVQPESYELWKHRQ
Sfp PPTase inh: blocks B. subtilis Sfp PPTase activity; AID 1490; Biochemical Sfp PPTase activity, qHTS; Potency, µM, actives largely listed as inhibitors; hit rate 3.5% among 310,000;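 further: the enzyme is Sfp with the accession as filed and its product quenches rhodamine fluorescence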
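Sfp 15 nM + cpd, 15 min RT; start w/ rhodamine-CoA 5 uM, BHQ-2-YbbR 12.5 uM (final); 50 mM Hepes pH 7.6, 10 mM MgCl2, 0.01% NP-40, 0.01% BSA; read 525/598 nm at 0 and 30 min.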
FBPA coupling cs: counter-screen for Giardia aldolase inhibitors: coupling enzyme system. hit rate 0.67% among 290,000. coupling enzyme system counterscreen, AmpLite Red fluorescence. activity change, negative = inhibition, % at 58.2 µM, hits read low. AID 2472; in the data active means activity change below about -30%
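Compounds tested against the coupling enzymes alone at 57.5 uM final; readout was AmpLite Red fluorescence (525/598 nm) after 20 min at RT.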
Tau FP inhib: tau fibrillization inhibition (FP). P10636. K18 P301L tau heparin fibrillization, Alexa594 FP, 6 h. Potency, µM (top dose mostly 57.7 µM), usual class: inhibitors. hit rate 0.39% among 280,000. AID 1468; further: nearly all actives have a fitted effect of over 55% in size
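Steps: dispense K18 P301L tau (15 uM plus 0.24 uM Alexa 594 tracer, final) in pH 7 sodium acetate; add compound; add heparin (20 uM final); incubate 6 hr, 37 C; add ThT (30 uM final); after 1 hr ambient, read FP.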
Of the large screens only hits and unclear results are named; the others gave an inactive call; ! = a repeat was not active; [ ] = another dose, or the depositor's remark. This is a sample that favours compounds with a hit; in the whole collection about 5.3% have one here. Unless noted, the call rests on the fitted dose curve; in most records, active means well fitted curve in the direction sought with a large enough effect; inconclusive means small, poorly fitted or top-dose-only effect, or another doubt; inactive means no such curve, though single readings can be large; an effect the other way counts as inactive or inconclusive.

O=C(NNC(=S)NC(=O)c1ccccc1[N+](=O)[O-])c1ccccc1[N+](=O)[O-]	none
Cc1cc(=O)[nH]c(N/N=C/c2ccc(C)o2)n1	KDM4E inh inconclusive, Sfp PPTase inh inconclusive
CCC(=O)N1CCc2cc(-c3csc(NC(=O)c4ccco4)n3)ccc21	none (no result: Tau ThT inhib, Tau fluor counter, KDM4E inh, Tau FP inhib)
Oc1ccc(C2Oc3cc(O)cc(O)c3CC2O)cc1 (centres undefined)	none
COc1cc(C(C2C(=O)CC(C)(C)CC2=O)C2C(=O)CC(C)(C)CC2=O)ccc1O	Sfp PPTase inh 56.2µM (no result: Tau ThT inhib, Tau fluor counter, KDM4E inh, Tau FP inhib)
Cc1cccc(N=Nc2ccc(O)c3ncccc23)c1	Tau ThT inhib 2µM, Tau FP inhib inconclusive
N[C@H](Cn1ccc(=O)n(Cc2ccccc2C(=O)O)c1=O)C(=O)O	Sfp PPTase inh 71µM
Cc1ccc(S(=O)(=O)NNC(=O)C(=O)NNS(=O)(=O)c2ccc(C)cc2)cc1	none
Cc1cc(C(=O)COC(=O)c2cc(O)c3ccccc3c2O)c(C)n1CC1CCCO1 (centres undefined)	Tau ThT inhib 14µM, Tau fluor counter inconclusive, KDM4E inh 28µM, Sfp PPTase inh 79µM, FBPA coupling cs -46, Tau FP inhib inconclusive
FC(F)(F)c1cccc(NC(=S)Nc2ccc(Cl)c(Cl)c2)c1	Tau ThT inhib inconclusive, Tau fluor counter 17.8µM[quencher], Tau FP inhib 22.4µM
O=C(CCCc1nc2ccccc2s1)Nc1nccs1	Sfp PPTase inh 45µM
N#C/C(=N\Nc1ccc(S(=O)(=O)N2CCc3ccccc32)cc1)C(N)=S	Tau ThT inhib 14µM, Tau fluor counter inconclusive, Sfp PPTase inh inconclusive
O=C(CN1CCOCC1)N1CCc2ccccc2C(c2ccccc2)C1 (centres undefined)	KDM4E inh inconclusive, Sfp PPTase inh inconclusive, Tau FP inhib inconclusive
CCOC(=O)c1cc(C(=O)Nc2sc3c(c2C#N)CCCC3)nn1C	Sfp PPTase inh 35µM (no result: Tau ThT inhib, Tau fluor counter, KDM4E inh, Tau FP inhib)
O=C1C(Cl)=C(NC(=O)c2ccccc2)C(=O)C(Cl)=C1NC(=O)c1ccccc1	Sfp PPTase inh 0.89µM (no result: Tau ThT inhib, Tau fluor counter, KDM4E inh, Tau FP inhib)
CCN(CC)CCOc1ccc(Cc2ccccc2)cc1	Sfp PPTase inh 79.4µM!
CCOC(=O)/C(=C/c1ccc(OC(=O)c2ccccc2)cc1)C(C)=O	Tau ThT inhib inconclusive, KDM4E inh 7.9µM, Sfp PPTase inh inconclusive
COc1cc(/C=C2/SC(=S)NC2=O)ccc1OS(=O)(=O)c1ccc(C)cc1	Tau ThT inhib 15.8µM, Tau fluor counter inconclusive, Sfp PPTase inh 25.1µM
COc1ccc(NC2=CC(c3ccc(OC)c(OC)c3)N(c3ccc(OC)cc3)C2=O)cc1 (centres undefined)	none
CCn1cc(C(=O)OCC(=O)Nc2cc(Cl)ccc2OC)c(=O)c2ccc(C)nc21	none (no result: KDM4E inh, Sfp PPTase inh, FBPA coupling cs)
OC[C@H]1NC[C@@H](O)[C@@H](O)[C@@H]1O	none (no result: Tau ThT inhib, Tau fluor counter, KDM4E inh, Tau FP inhib)
CCOc1ccc(CCNC(=O)CCc2c(C)nc3c(c(C)nn3-c3ccccc3)c2C)cc1OCC	Tau ThT inhib inconclusive (no result: KDM4E inh, Sfp PPTase inh, FBPA coupling cs)
COc1cccc(CNC(=O)CN2C(=O)COc3ccc(S(=O)(=O)Nc4ccccc4)cc32)c1	none (no result: KDM4E inh, Sfp PPTase inh, FBPA coupling cs)
COc1cc(C(C2C(=O)CC(C)(C)CC2=O)C2C(=O)CC(C)(C)CC2=O)cc(OC)c1OC	Sfp PPTase inh inconclusive (no result: Tau ThT inhib, Tau fluor counter, KDM4E inh, Tau FP inhib)
CCc1nnc(NC(=O)CSc2nccn2Cc2ccccc2)s1	none (no result: KDM4E inh, Sfp PPTase inh, FBPA coupling cs)
Cc1ccc(NC(=O)COc2ccccc2)cc1Cl	none (no result: Tau ThT inhib, Tau fluor counter, KDM4E inh, Tau FP inhib)
CN(C1=C(NC(=O)c2ccc(Cl)cc2)C(=O)c2ccccc2C1=O)c1ccccc1	FBPA coupling cs -55
Cc1ccc2occ(C3N[C@H](C(=O)O)CS3)c(=O)c2c1 (some centres undefined)	Tau ThT inhib inconclusive, KDM4E inh inconclusive, Sfp PPTase inh 50µM
CC(C)N=C(N)/N=C(\N)Nc1ccc(Cl)cc1	none (no result: Tau ThT inhib, Tau fluor counter, Tau FP inhib)
Cn1nnc2c(N3CCN(c4ccc(F)cc4)CC3)ncnc21	Tau ThT inhib inconclusive (no result: KDM4E inh, Sfp PPTase inh, FBPA coupling cs)
CCOc1ccccc1NC(=O)N1CCN(Cc2cc(=O)n3nc(-c4ccc(C)cc4)sc3n2)CC1	none (no result: KDM4E inh, Sfp PPTase inh, FBPA coupling cs)
CN1CCN(c2ncnc3ccc(-c4cccc(NS(C)(=O)=O)c4)cc23)CC1	none (no result: Tau ThT inhib, Tau fluor counter, KDM4E inh, Tau FP inhib)
CCOc1ccc(NC(=S)NNC(=S)Nc2cccc(C(F)(F)F)c2)cc1	Tau ThT inhib 31.6µM, Tau fluor counter 28.2µM[quencher], Sfp PPTase inh 35.5µM, Tau FP inhib inconclusive
Cc1ccc(NC(=O)C(C)S)cc1 (centres undefined)	Tau ThT inhib inconclusive, Sfp PPTase inh 40µM, Tau FP inhib inconclusive
O=C(NC1CCCC1)c1c[nH]c2ccc(S(=O)(=O)Nc3cccc(C(F)(F)F)c3)cc2c1=O	Tau fluor counter inconclusive, Tau FP inhib 10µM (no result: KDM4E inh, Sfp PPTase inh, FBPA coupling cs)
O=C(O)CC(CCc1ccccc1)OC1OC(CO)C(O)C(O)C1O (centres undefined)	Tau ThT inhib inconclusive, Tau fluor counter inconclusive, KDM4E inh 25.1µM
O=C(Nc1nc2ccc(F)cc2s1)c1nc(S(=O)(=O)Cc2ccccc2F)ncc1Cl	Tau ThT inhib 10µM (no result: KDM4E inh, Sfp PPTase inh, FBPA coupling cs)
O=C(Nc1cccc(Cl)c1)Nc1sccc1-c1nc2ccccc2s1	Tau ThT inhib inconclusive, Tau fluor counter 14µM[quencher], Tau FP inhib inconclusive
O=[N+]([O-])c1ccccc1S(=O)(=O)N1CCN(Cc2cc3c(cc2O)OCO3)CC1	Tau ThT inhib inconclusive, Tau fluor counter 11.2µM[quencher], Tau FP inhib inconclusive
CCc1ccc2[nH]c(=O)c(C3C(C#N)=C(N)Oc4c3ccc3cccnc43)cc2c1 (centres undefined)	Tau ThT inhib inconclusive, Tau fluor counter inconclusive, KDM4E inh inconclusive
CCCCOc1ccccc1C(=O)Nc1nonc1-c1ccccc1	none (no result: KDM4E inh, Sfp PPTase inh, FBPA coupling cs)
O=c1[nH]cnc2nc(-c3ccccc3)c(-c3ccccc3)nc12	KDM4E inh 3.16µM
CC(=O)OCON[N+]([O-])=NC(C)C	none (no result: Tau ThT inhib, Tau fluor counter, KDM4E inh, Tau FP inhib)
CCOc1ccccc1C(=O)Nc1cc(Cl)ccc1O	Tau ThT inhib inconclusive, Tau fluor counter 18µM[quencher], Tau FP inhib inconclusive
Fc1ccc(Nc2ccnc(-c3ccc4c(c3)OCO4)n2)cc1	none (no result: Tau ThT inhib, Tau fluor counter, KDM4E inh, Tau FP inhib)
Cc1cc(C(=O)NCc2ccc(C(=O)O)o2)c(C)o1	none
